Measured values from PubChem BioAssay (Tox21).
“And” between values parts separate entries of the source, which are not always exact repeats. Equal entries are not always repeated. Inconclusive results are not listed. Entries that show only a call come without a potency. The source holds several records for some structures; these can differ, active in one and inactive in another. The source made the active and inactive calls. Calls come from the whole dose curve; as a rule, active = well fitted inhibition curve with a large enough effect in the signal ratio in the repeat runs; inconclusive = weak or mixed curves, or effect the other way; inactive = flat fitted curve, though single readings scatter; the % refers to the signal ratio.

test: qHTS assay for small molecule disruptors of the mitochondrial membrane potential (AID 720635); conditions: HepG2 mitochondrial membrane potential, Mito-MPS dye ratio; series mostly up to 83.2 µM
From the text: U.S. Tox21 Program National Center for Advancing Translational Sciences [NCATS] NIH Chemical Genomics Center [NCGC] U.S. Environmental Protection Agency [EPA] National Institutes of Environmental Health Sciences [NIEHS] National Toxicology Program [NTP] U.S. Food and Drug Administration [FDA] Tox21 Assay Overview: Mitochondrial membrane potential (MMP), one of the parameters for mitochondrial function, is generated by mitochondrial electron transport chain that creates an electrochemical gradient by a series of redox reactions. This gradient drives the synthesis of ATP, a crucial molecule for various cellular processes. Measuring MMP in living cells is commonly used to assess the effect of chemicals on mitochondrial function. […] The dye accumulates in the mitochondria of healthy cells as aggregates, with red fluorescence. The mitochondrial potential collapses and the dye can no longer accumulate in the mitochondria and remains in the cytoplasm in monomers, with green fluorescence.
Tox21 Assay Protocol Summary: 2,000 HepG2 cells in 5 uL/well were dispensed into black, clear-bottom 1536-well plates using a Multidrop Combi (Thermo Scientific) dispenser. The assay plates were incubated overnight at 37C to allow cells to attach to the wells, followed by the transfer of 23 nL compound or DMSO vehicle by a pin tool (Kalypsys). The plates were incubated for 1 hr at 37C and 5% CO2, followed by the addition of 5 uL of 2X Mito-MPS dye (BD Biosciences) into each well using Flying Reagent Dispenser (Aurora Discovery) and then following 30 min incubation at 37C. Fluorescence intensity (490nm excitation and 535nm emission for monomers; and 540nm excitation and 590nm emissions for aggregates) was measured using an Envision plate reader.
Potency is the fitted concentration of half-maximal effect.

**Q.** For `COCCl`, which Potency is on record?
**A.** inactive

**Q.** For `Cc1ccc([N+](=O)[O-])cc1C`, which Potency is on record?
**A.** 47.7 µM (active) and inactive

**Q.** For `CC1C=[C-]C=C1.[C-]#[O+].[C-]#[O+].[C-]#[O+].[Mn]`, which Potency is on record?
**A.** inactive

**Q.** With `CCCCCOC(=O)c1ccccc1C(=O)OCCCCC` as the compound, how does the Potency read?
**A.** inactive

**Q.** For `O=C1CCCN1`, which Potency is on record?
**A.** inactive

**Q.** Which Potency does the source give for `CCC(C)(CC)c1cc(NC(=O)c2c(OC)cccc2OC)on1` here?
**A.** 27.4 µM (active) and 20.9 µM (active)

**Q.** For `O=NN1CCCCCCC1`, which Potency is on record?
**A.** inactive

**Q.** With `CC(C)OC(=O)Nc1ccccc1` as the compound, how does the Potency read?
**A.** inactive

**Q.** With `CC(Br)C(=O)O` (stereo not given) as the compound, how does the Potency read?
**A.** inactive

**Q.** With `COP(N)(=O)SC` (stereo not given) as the compound, how does the Potency read?
**A.** inactive

**Q.** For `[N-]=[N+]=[N-]`, which Potency is on record?
**A.** inactive

**Q.** Which Potency does the source give for `CC(NC(C)(C)C)C(=O)c1cccc(Cl)c1` (stereo not given) here?
**A.** inactive

**Q.** With `O=C(NC(=O)c1c(F)cccc1F)Nc1cc(Cl)c(OC(F)(F)C(F)C(F)(F)F)cc1Cl` (stereo not given) as the compound, how does the Potency read?
**A.** 5.31 µM (active) and 7.7 µM (active)

**Q.** With `NCC(O)c1ccc(O)cc1` (stereo not given) as the compound, how does the Potency read?
**A.** inactive

**Q.** Which Potency does the source give for `COC(=O)NC(=S)Nc1ccccc1NC(=S)NC(=O)OC` here?
**A.** inactive

**Q.** Which Potency does the source give for `O=[N+]([O-])c1ccccc1` here?
**A.** inactive

**Q.** With `Cc1ccc(N)cc1Cl` as the compound, how does the Potency read?
**A.** inactive

**Q.** With `Clc1ccccc1Cl` as the compound, how does the Potency read?
**A.** inactive

**Q.** For `CCc1cccc(C)c1N(C(=O)CCl)C(C)COC` (stereo not given), which Potency is on record?
**A.** inactive

**Q.** For `CC(C)C1(C)N=C(c2nc3ccccc3cc2C(=O)O)NC1=O` (stereo not given), which Potency is on record?
**A.** inactive

**Q.** For `CC(C)C#N`, which Potency is on record?
**A.** inactive

**Q.** With `O=NN1CCCC1` as the compound, how does the Potency read?
**A.** inactive

**Q.** For `CNC(=O)Oc1ccccc1OC(C)C`, which Potency is on record?
**A.** inactive

**Q.** Which Potency does the source give for `Oc1ccccc1Cl` here?
**A.** inactive

**Q.** For `CCCCN(CCCC)SN(C)C(=O)Oc1cccc2c1OC(C)(C)C2`, which Potency is on record?
**A.** 62.1 µM (active)

**Q.** Which Potency does the source give for `O=c1ccc(=O)[nH][nH]1` here?
**A.** inactive

**Q.** With `Nc1c(Cl)c(Cl)nc(C(=O)O)c1Cl` as the compound, how does the Potency read?
**A.** inactive and 56.1 µM (active)

**Q.** Which Potency does the source give for `BrCCBr` here?
**A.** inactive

**Q.** Which Potency does the source give for `Nc1ccc(Br)cc1` here?
**A.** inactive

**Q.** For `CCCN(CCC)N=O`, which Potency is on record?
**A.** inactive

**Q.** With `C#CC(C)(C)NC(=O)c1cc(Cl)cc(Cl)c1` as the compound, how does the Potency read?
**A.** inactive

**Q.** Which Potency does the source give for `CN(C)N=O` here?
**A.** inactive

**Q.** Which Potency does the source give for `CCNc1nc(NC(C)(C)C)nc(SC)n1` here?
**A.** 27.3 µM (active)

**Q.** Which Potency does the source give for `C=CCO` here?
**A.** inactive

**Q.** Which Potency does the source give for `O=c1n(Cl)c(=O)n(Cl)c(=O)n1Cl` here?
**A.** inactive

**Q.** For `CC(C)(Cl)Cl`, which Potency is on record?
**A.** inactive

**Q.** With `CCOC(=O)c1ccccc1C(=O)OCC` as the compound, how does the Potency read?
**A.** inactive

**Q.** With `C#CCN(C)[C@H](C)Cc1ccccc1` as the compound, how does the Potency read?
**A.** inactive

**Q.** For `c1ccc2c(c1)Oc1ccccc1O2`, which Potency is on record?
**A.** inactive

**Q.** For `CCCCN(CC)C(=O)SCCC`, which Potency is on record?
**A.** inactive
